Assay outcomes deposited in PubChem by National Center for Advancing Translational Sciences (NCATS).
The list is not random: actives were taken first. Their share in the collection is about 17%.
HT1080 IDH1KD tx = HT-1080 IDH1 knockdown cell toxicity (counter line); HT-1080 IDH1 knockdown viability, ATP luminescence, 48 h; Potency, µM (titrated, usually from 46.1 µM), for the others: at the top dose activity, negative = toxicity, most hits filed as cytotoxic; 360,000 compounds, 2% hits;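 note: 0% = DMSO wells and -100% = cell-free medium wells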
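After a 2 h attachment period, IDH1KD HT-1080 cells took pin-transferred compound for 48 h at 37 °C; ATP-based luminescence after 10 min room-temperature reagent incubation reported viability.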
HT1080NT lethal = kills 2HG-producing HT-1080-NT fibrosarcoma cells; HT-1080-NT fibrosarcoma viability, CellTiter-Glo ATP luminescence, 48 h; Potency, µM (doses to about 46.1 µM), for the others: top-dose activity, negative = less viability, most hits filed as cytotoxic; 360,000 compounds, 1.6% hits; AID 686970;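 note: NT is the 2HG producing partner of a matched IDH1 knockdown line; 0% = DMSO-treated cells and -100% = media-only wells without cells; nearly all actives have a fitted effect of over 55% in size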
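A 48-hour cytotoxicity screen used HT-1080-NT cells plated 2 hours before compound delivery. ATP-based CellTiter-Glo luminescence measured viability, normalized to DMSO and no-cell controls.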
HepG2 tox = HepG2 cytotoxicity, counter-screen for TGF-b inhibitors | AID 588856 | HepG2 CAGA-GFP viability, ATP luminescence, 18 h | 410,000 compounds, 0.76% hits | Potency, µM (titrated, usually from 46.1 µM), without a hit: at the top dose activity change, negative = cytotoxicity, usual class: cytotoxic
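CellTiter-Glo luminescence gave cytotoxicity after 18 hours at 37 degrees C. The cells were HepG2 CAGA-GFP in 1% FBS DMEM, stimulated with 500 pg/mL TGF-beta after compound addition. %Activity was normalised to no-cell wells (complete cell-killing) and DMSO (no toxicity), and curves were fitted and classified.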
DT40 TDP1 CPT = DT40-hTDP1 cell growth loss with CPT. chicken DT40 Tdp1-/-;hTDP1 cells + 20 nM CPT, ATP luminescence, 48 h. Potency, µM (highest dose often 46.2 µM), for inactives: at the top dose activity change, negative = growth inhibition, hits mostly inhibitors. 420,000 compounds, 12% hits. AID 686979; note: % is set by controls: 0 for no effect and ±100 for the full control effect; nearly all actives have a fitted effect of over 55% in size
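Chicken DT40 Tdp1-/- cells complemented with human TDP1, 400 cells/well, exposed to compounds plus 20 nM camptothecin for at least 48 h at 37 C; viability read as ATP content by CellTiter-Glo luminescence.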
TDP1 cell noCPT = qHTS for Inhibitors of human tyrosyl-DNA phosphodiesterase 1 (TDP1): qHTS in cells in absence of CPT | DT40 Tdp1-/- hTDP1 cells, no CPT, ATP luminescence, 48 h | 420,000 compounds, 15% hits | Potency, µM (doses to about 46.2 µM), without a hit: at the top dose activity change, negative = growth inhibition, most hits filed as inhibitors; note: % is set by controls: 0 for no effect and ±100 for the full control effect; nearly all actives have a fitted effect of over 55% in size
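DT40 Tdp1-/-;hTDP1 cells, no CPT (DMSO vehicle only), 400 cells/well; compounds pin-transferred; ≥48 hr, 37 °C; CellTiter-Glo 30 min RT dark, luminescence read.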
TGFb SMAD3 inh = blocks TGF-b signaling; HepG2 CAGA-GFP TGF-b/SMAD3 reporter, GFP fluorescence, 18 h; TGF-beta stimulated, 500 pg/mL final; Potency, µM (doses to about 46.1 µM), for the others: at the top dose activity, negative = inhibition, actives largely listed as inhibitors; 410,000 compounds, 1.2% hits; AID 588855; note: % is set by controls: 0 for no effect and ±100 for the full control effect; nearly all actives have a fitted effect of over 65% in size
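GFP signal (ex488/em500-530) from TGF-beta-stimulated HEPG2 CAGA-GFP cells, 500 pg/mL final, 18 h at 37 degrees C in DMEM plus 1% FBS, normalized to unstimulated and DMSO-stimulated controls.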
Starred values were filed as active, the others as inactive. Calls come from the whole dose curve; as a rule, active = well fitted curve in the direction sought with a large enough effect; inconclusive = small, poorly fitted or top-dose-only effect, or another doubt; inactive = no such curve, though single readings can be large; an effect the other way counts as inactive or inconclusive. Potency is the fitted concentration of half-maximal effect.

For CC(C)c1ccc(NC(=O)CSc2nc3ncccc3[nH]2)cc1 the results were HT1080 IDH1KD tx -1.8%, HT1080NT lethal -24.9%, HepG2 tox -19.1%, DT40 TDP1 CPT inconclusive, TDP1 cell noCPT 25.9µM* and TGFb SMAD3 inh 0.8%.
Cc1ccc(-c2cc(C(=O)N3CCc4ccccc4C3)[nH]n2)cc1C was read as HT1080 IDH1KD tx -15.5%, HT1080NT lethal 4.2%, HepG2 tox -4.0%, DT40 TDP1 CPT -4.1%, TDP1 cell noCPT inconclusive and TGFb SMAD3 inh 12.0%.
`Cc1ccc2c(c1)cc(C(=O)NCc1ccc(F)cc1)n2C` gave HepG2 tox -0.9%, DT40 TDP1 CPT inconclusive, TDP1 cell noCPT inconclusive and TGFb SMAD3 inh 23.5%.
COc1cc(-c2nc(-c3ccc4c(c3)-c3ccccc3S4(=O)=O)c(-c3ccccc3)[nH]2)cc(OC)c1O was read as HT1080 IDH1KD tx -24.3%, HT1080NT lethal -28.6%, HepG2 tox -23.1%, DT40 TDP1 CPT 6.51µM*, TDP1 cell noCPT 16.4µM* and TGFb SMAD3 inh -15.6%.
For COC(=O)c1ccccc1-n1cc2c(c1-c1cccc(C)c1)c(=O)n(C)c(=O)n2C the results were HepG2 tox -12.0%, DT40 TDP1 CPT 10.3µM*, TDP1 cell noCPT 7.31µM* and TGFb SMAD3 inh inconclusive.
O=C1NC(=Nc2ccccc2)S/C1=C\c1ccccc1 was read as HT1080 IDH1KD tx 1.8%, HT1080NT lethal 0.5%, HepG2 tox 3.9%, DT40 TDP1 CPT inconclusive, TDP1 cell noCPT inconclusive and TGFb SMAD3 inh 18.1%.
Screening COC(=O)c1c(NC(=O)c2c(-c3ccccc3Cl)noc2C)sc2c1CCC2 returned HT1080 IDH1KD tx -9.9%, HT1080NT lethal -2.1%, HepG2 tox 0.1%, DT40 TDP1 CPT 17.8µM*, TDP1 cell noCPT 17.8µM* and TGFb SMAD3 inh -5.3%.
Cc1cc(C)nc(NS(=O)(=O)c2ccc(NC(=O)COc3ccc(Cl)cc3C)cc2)n1 was read as HepG2 tox -14.3%, DT40 TDP1 CPT inconclusive, TDP1 cell noCPT 18.4µM* and TGFb SMAD3 inh -7.7%.
Screening N=c1c(C(=O)NC2CCCC2)cc2c(=O)n3ccccc3nc2n1Cc1ccccc1 returned HT1080 IDH1KD tx 0.0%, HT1080NT lethal 12.8%, HepG2 tox -14.0%, DT40 TDP1 CPT inconclusive, TDP1 cell noCPT inconclusive and TGFb SMAD3 inh 16.9%.
`CN1CCN(S(=O)(=O)c2ccc(Sc3nnnn3-c3ccccc3)c([N+](=O)[O-])c2)CC1` gave HT1080 IDH1KD tx -7.5%, HT1080NT lethal -5.7%, HepG2 tox -47.5%, DT40 TDP1 CPT 2.91µM*, TDP1 cell noCPT 3.26µM* and TGFb SMAD3 inh inconclusive.
For Cn1c(SCc2nc3ccccc3[nH]2)nnc1-c1cnccn1 the results were HT1080 IDH1KD tx 5.8%, HT1080NT lethal 9.5%, HepG2 tox 5.1%, DT40 TDP1 CPT -1.2%, TDP1 cell noCPT 0.9% and TGFb SMAD3 inh 0.0%.
For Cn1ncc2c(NCc3ccccc3Cl)nc(NCCO)nc21 the results were HepG2 tox 0.6%, DT40 TDP1 CPT inconclusive, TDP1 cell noCPT inconclusive and TGFb SMAD3 inh 2.8%.
Screening CC(C)NC(=O)C1(C)CN(S(C)(=O)=O)CC(=O)N1CCCN1CCOCC1 (stereo not drawn) returned HT1080 IDH1KD tx inconclusive, HT1080NT lethal 21.1%, DT40 TDP1 CPT -2.5% and TDP1 cell noCPT 8.9%.
